# Hit rate of the full screen: of about 39,000 compounds, about 3,300 (8.5%) were called active. What follows is part of a selection rich in actives, with near analogues and random picks from the rest.
# Tested on: HepG2
# Assay: cytotoxicity call (relative viability < 0.9)
# Details: 10 µM
row,SMILES,cytotoxicity call
1,C[C@H](CO)N1C[C@H](C)[C@@H](CN(C)Cc2ccc(Cl)c(Cl)c2)OCCCC[C@H](C)Oc2ccc(NC(=O)Nc3ccc(C(F)(F)F)cc3)cc2C1=O,active
2,C[C@H]1CN([C@@H](C)CO)C(=O)c2cccc(NC(=O)c3cnccn3)c2O[C@H]1CN(C)C(=O)Nc1ccccc1,inactive
3,O=C(C[C@H]1CC[C@@H]2[C@H](COC[C@@H](O)CN2S(=O)(=O)c2ccccc2F)O1)NCc1ccccc1Cl,inactive
4,CCCNC(=O)c1cc2c(c(-c3cccc(-c4ccc(F)cc4)c3)n1)[C@@H](CCO)N([S@](=O)C(C)(C)C)C2,inactive
5,C[C@H]1CN([C@@H](C)CO)C(=O)c2cc(C#CCN(C)C)cnc2O[C@@H]1CN(C)Cc1ccc(C(=O)O)cc1,inactive
6,C[C@H](CO)N1C[C@H](C)[C@@H](CN(C)CC2CC2)Oc2ccc(NS(=O)(=O)c3cccs3)cc2CC1=O,inactive
7,C[C@H](CO)N1C[C@H](C)[C@H](CN(C)S(=O)(=O)c2ccc(Cl)cc2)OCCCC[C@H](C)Oc2ccc(NS(=O)(=O)c3ccc(Cl)cc3)cc2C1=O,active
8,C[C@H]1CN([C@@H](C)CO)C(=O)c2cc(NC(=O)Nc3cccc4ccccc34)ccc2O[C@H]1CN(C)S(=O)(=O)c1ccc(F)cc1,inactive
9,C[C@@H]1CCCCO[C@@H](CN(C)Cc2ccc(C(F)(F)F)cc2)[C@@H](C)CN([C@@H](C)CO)C(=O)c2cc(NS(=O)(=O)c3ccccc3)ccc2O1,active
10,Cc1noc(C)c1NC(=O)N[C@@H]1CC[C@H](CC(=O)NCCCN(C)C)O[C@@H]1CO,inactive
11,CN1CCN(C(=O)C[C@H]2C=C[C@H](NS(=O)(=O)c3cccc(F)c3)[C@@H](CO)O2)CC1,inactive
12,C[C@@H]1CN([C@H](C)CO)C(=O)c2cc(NC(=O)Nc3ccc(C(F)(F)F)cc3)ccc2O[C@@H]1CN(C)Cc1ccc(Cl)c(Cl)c1,active
13,C[C@@H]1CN([C@@H](C)CO)C(=O)c2cc(/C=C/c3ccccc3)cnc2O[C@H]1CN(C)C(=O)Nc1ccc(C(F)(F)F)cc1,inactive
14,COc1ccc(NC(=O)Nc2ccc3c(c2)C(=O)N([C@H](C)CO)C[C@H](C)[C@@H](CN(C)S(C)(=O)=O)O3)cc1,inactive
15,COc1ccc(NC(=O)Nc2ccc3c(c2)C(=O)N([C@H](C)CO)C[C@@H](C)[C@H](CN(C)Cc2ccc(C(F)(F)F)cc2)O3)cc1,active
16,COc1ccc(CCN(C)CCCOc2ccc(S(=O)(=O)c3c(C(C)C)cn4ccccc34)cc2)cc1OC,active
17,C[C@H]1CN([C@@H](C)CO)S(=O)(=O)c2ccc(C#Cc3ccncc3)cc2O[C@@H]1CN(C)C(=O)C1CCC1,inactive
18,C[C@H]1CN([C@@H](C)CO)C(=O)Cc2cc(NC(=O)Cc3ccccc3)ccc2O[C@H]1CN(C)S(=O)(=O)c1cccs1,inactive
19,C[C@H](CO)N1C[C@H](C)[C@@H](CN(C)Cc2ccc(-c3ccccc3)cc2)Oc2ccc(NC(=O)Nc3ccc(F)cc3)cc2CC1=O,active
20,C[C@H]1CN([C@@H](C)CO)C(=O)c2cc(NC(=O)CCC(F)(F)F)ccc2O[C@@H]1CN(C)Cc1ccc(C(=O)Nc2ccccc2N)cc1,inactive

row,SMILES,cytotoxicity call
1,COc1ccc(S(=O)(=O)Nc2ccc3c(c2)C(=O)N([C@H](C)CO)C[C@H](C)[C@H](CN(C)Cc2ccc(Cl)c(Cl)c2)OCCCC[C@H](C)O3)cc1,inactive
2,COc1c(-c2ccccc2)oc2c(ccc3ccoc32)c1=O,inactive
3,C[C@H](CO)N1C[C@H](C)[C@H](CN(C)S(C)(=O)=O)Oc2c(NC(=O)Nc3ccccc3)cccc2C1=O,inactive
4,O=C(C[C@@H]1C[C@@H]2c3cc(NS(=O)(=O)c4ccc(F)cc4)ccc3O[C@@H]2[C@H](CO)O1)NCc1ccccc1,inactive
5,C[C@@H]1CN([C@@H](C)CO)C(=O)Cc2cc(NC(=O)CCCN(C)C)ccc2O[C@@H]1CN(C)S(=O)(=O)c1ccc(Cl)cc1,inactive
6,Cc1ccc(S(=O)(=O)N[C@@H]2CC[C@@H](CCNC(=O)CN3CCOCC3)O[C@@H]2CO)cc1,inactive
7,C[C@@H]1CN([C@H](C)CO)C(=O)c2cc(NC(=O)Nc3ccc4c(c3)OCO4)ccc2O[C@@H]1CN(C)Cc1ccc(C(F)(F)F)cc1,active
8,Cc1ccc(S(=O)(=O)Nc2ccc3c(c2)C(=O)N([C@@H](C)CO)C[C@@H](C)[C@H](CN(C)C(=O)NC2CCCCC2)OCCCC[C@@H](C)O3)cc1,active
9,NCCC1=CSC2=NCCN12,inactive
10,C[C@@H]1CN([C@H](C)CO)C(=O)c2cccc(NC(=O)Nc3ccc(C(F)(F)F)cc3)c2O[C@H]1CN(C)C(=O)Nc1cccc2ccccc12,active
11,C[C@H](CO)N1C[C@H](C)[C@@H](CN(C)Cc2ccc(C(=O)O)cc2)Oc2ccc(NC(=O)Nc3ccc(C(F)(F)F)cc3)cc2C1=O,inactive
12,O=C(Nc1cccc2cccnc12)[C@@H]1[C@H](c2ccc(Br)cc2)CC(=O)N1C(=O)OCc1ccccc1,inactive
13,C[C@H](CO)N1C[C@H](C)[C@H](CN(C)Cc2cccc(C(F)(F)F)c2)Oc2ncc(-c3cccc(C(F)(F)F)c3)cc2C1=O,inactive
14,C[C@@H]1CN([C@@H](C)CO)C(=O)Cc2cc(NC(=O)CCN3CCOCC3)ccc2O[C@@H]1CN(C)S(=O)(=O)c1cccs1,inactive
15,CCCCNc1ccccc1,inactive
16,Cc1ccc(S(=O)(=O)N(C)C[C@@H]2Oc3ncc(C#CCC(C)C)cc3C(=O)N([C@H](C)CO)C[C@@H]2C)cc1,inactive
17,CN(CCN)C1CCCCC1,inactive
18,COc1ccc(S(=O)(=O)N(C)C[C@H]2Oc3ccc(NC(=O)c4ccncc4)cc3CC(=O)N([C@H](C)CO)C[C@H]2C)cc1,inactive
19,C[C@@H]1CN([C@@H](C)CO)C(=O)c2cccc(NC(=O)Nc3ccc(F)cc3)c2O[C@@H]1CN(C)Cc1ccc(Oc2ccccc2)cc1,inactive
